# Assay outcomes (PubChem BioAssay)
# HIV RNase H inh-1 = blocks HIV-1 RNase H cleavage of RNA/DNA duplex | P04585 | RT-RNase H RNA/DNA duplex cleavage, fluorescence | inhibition, % at 10 µM | actives 1.9% (n = 65,000) | AID 565; in the data active = inhibition above about 50%
# HIV RNase H inh-2 = confirmation of HIV-1 reverse transcriptase RNase H inhibitors | shares compounds with HIV RNase H inh-1 | Recombinant RT RNase H, fluorescent RNA/DNA duplex cleavage | inhibition, % at 10 µM | actives 39% (n = 1,000) | AID 651; in the data active = inhibition above about 48%; inconclusive = no clear call, values can overlap the other calls
# * marks the source's active call; other numbers are inactive results; ? = inconclusive. The full list was thinned out, with hits kept by preference.
SMILES,HIV RNase H inh-1,others
Cc1cc(C)n(-c2ccc(C(=O)OCC(=O)c3ccc(Br)s3)cc2)n1,3,
OCCN1CCN(c2nc(-c3ccccc3)nc3c2oc2ccccc23)CC1,-7,
CC(C)C(NS(=O)(=O)c1cccs1)C(=O)N1CCc2ccccc2C1 (stereo not given),-11,
COc1ccc(OC)c(S(=O)(=O)N2CCN(c3c(C)cccc3C)CC2)c1,-1,
N=c1cc(C2(O)CCCCC2)n2c(nc3ccccc32)s1,-13,
c1ccc(-c2nc(NC3CC3)nc(-n3ccnc3)n2)cc1,-16,
CCOC(=O)CCc1nc2ccccc2[nH]c1=O,-23,
CCCCc1nc(SCC(=O)Nc2ccc(S(N)(=O)=O)cc2)n[nH]1,-19,
CCOC(=O)C1CCN(S(=O)(=O)c2c(C)n(C)c(=O)n(C)c2=O)CC1,-7,
C=CCn1c(SCC(=O)c2ccc(O)c(O)c2)nnc1-c1ccccc1OC,85*,HIV RNase H inh-2=62*
COc1ccc2[nH]c(=O)c(CN(C3CCCCC3)C(c3nnnn3Cc3ccco3)C(C)C)cc2c1 (stereo not given),51*,HIV RNase H inh-2=55*
CCCc1cc(C(N)=O)c(NC(=O)C2CCCO2)s1 (stereo not given),76*,HIV RNase H inh-2=64*
CCSc1nc2c(c(=O)[nH]c(=O)n2C)n1C,-6,
O=C(COC(=O)c1cncc(Br)c1)NCCC1=CCCCC1,4,
CCOCC(=O)Nc1nc2ccc(OCC)cc2s1,-2,
CCOc1ccc(CC(=O)N2CCN(c3ccc(N4CCOCC4)nn3)CC2)cc1OCC,-11,
CCOC(=O)N1CCc2c(sc3c2C(=O)NC(c2ccccc2)N3)C1 (stereo not given),2,
Cc1ccc2c(c1)nnn2C1CCN(CC(=O)Nc2ccc3c(c2)OCCO3)CC1,-1,
CC12CC(c3ccccc3O1)C(C(=O)NCc1ccccc1)C(=O)N2 (stereo not given),16,
CCOC(=O)c1c(NC(=O)c2noc3c2CCCC3)sc2c1CCCC2,-3,
O=C1c2sc3nc4c(c(=O)n3c2C(=O)N1c1ccccc1)CCC4,12,
CN1CCc2c(sc3c2C(=O)NC(c2ccco2)N3)C1 (stereo not given),0,
c1ccc(Oc2cccc(NC3=NCCC3)c2)cc1,-30,
COc1ccc(S(=O)(=O)NCC(=O)N(CC(=O)NCC2CCCO2)c2cc(C)ccc2C)cc1 (stereo not given),16,
CNc1sc(C(=O)c2cccs2)c(N)c1-c1nc2ccccc2s1,75*,HIV RNase H inh-2=38
SMILES,HIV RNase H inh-1,others
Cn1c(=O)c2c(SCC(=O)NCC3CCCO3)nc(-c3cccs3)nc2n(C)c1=O (stereo not given),-7,
CC(c1nnc(Sc2nnnn2-c2ccccc2)n1-c1ccc(F)cc1)N(C)C (stereo not given),2,
O=C1C=C(NCc2ccco2)C2(CCCCC2)O1,-5,
CC1(C(=O)NCc2cccnc2)CCC(=O)N1Cc1cccs1 (stereo not given),-12,
CC(C)n1c(N2CCN(CC(=O)Nc3ccc4c(c3)OCCO4)CC2)nc2ccccc21,3,
Clc1ccccc1-c1nnc2sc(-c3ccc4c(c3)OCO4)nn12,92*,HIV RNase H inh-2=?
O=C(CN1CCSCC1)N1CCc2[nH]c3ccc(Br)cc3c2C1,15,
CN1CCN(C2=C(Cl)C(=O)N(c3ccc(Cl)cc3)C2=O)CC1,82*,HIV RNase H inh-2=40
Cc1nc2sccn2c1-c1nc(C2CC2)c(C(=O)c2ccc3c(c2)NC(=O)CO3)s1,-10,
CS(=O)(=O)N1CCN(C(=O)c2ccccc2F)CC1,-10,
CCOC(=O)c1ccc(NS(=O)(=O)c2cnc[nH]2)cc1,-8,
CCOC(=O)c1cc2c(N)c(C(=O)c3cc(C#N)c(SC)nc3C)sc2nc1C,16,
CC(C)Cn1c(SCC(=O)NC(=O)Nc2ccc3c(c2)OCCO3)nc2ccccc2c1=O,92*,HIV RNase H inh-2=54*
CCC1(COC(=O)Nc2cccc(Cl)c2)COC1,-4,
CC1(C)Cc2c(c(-c3ccccc3)[nH]c(=O)c2C#N)CS1,3,
COc1ccc(CCNC(=O)CCCn2c(SCC#N)nc3ccccc3c2=O)cc1OC,-14,
c1ccc(N2CCN(c3nc4cc5c(cc4s3)OCO5)CC2)cc1,76*,HIV RNase H inh-2=76*
c1csc(-c2nn3c(C4COc5ccccc5O4)nnc3s2)c1 (stereo not given),91*,HIV RNase H inh-2=62*
O=C(Cn1cnc2c(nnn2Cc2ccc(F)cc2)c1=O)NCc1ccco1,1,
COc1ccccc1N1CCN(C(=O)CCn2c(=O)[nH]c3ccsc3c2=O)CC1,-3,
CCC12CCCN3CCC4(C(=C(C(=O)OC)C1)Nc1ccccc14)C32 (stereo not given),1,
CCN1CCN(C(c2cc3cccc(C)c3[nH]c2=O)c2nnnn2Cc2ccccc2)CC1 (stereo not given),0,
Cc1nn(-c2ccccc2)c(C)c1C(=O)OCC(=O)Nc1ccc2c(c1)OCO2,1,
COc1ccc(-c2nc(N3CCCC3)[nH]c(=O)c2C#N)cc1,-6,
CCOC1(C(F)(F)F)NC(=O)N(Cc2ccc(OC)cc2)C1=O (stereo not given),-22,
SMILES,HIV RNase H inh-1,others
Cc1nnc(SCCn2c(N3CCCC(C)C3)nc3c2c(=O)n(C)c(=O)n3C)s1 (stereo not given),-4,
CCOC(=O)N1CCN(C(=O)c2ccc(NC(=O)c3ccc(C)cc3)cc2)CC1,3,
CSc1nc(C)cc(SCCO)n1,-11,
Clc1ccccc1-c1nnc2sc(-c3cccs3)nn12,1,
CCSc1nnc(NC(=O)c2csc3c2CCCC3)s1,62*,HIV RNase H inh-2=?
C=CCNS(=O)(=O)c1nc(C)c(Cl)c(C)c1C#N,-20,
S=C(c1ccc(-c2cc(Cl)ccc2Cl)o1)N1CCOCC1,-39,
CCCCNc1cc(C(=O)O)cc(S(N)(=O)=O)c1Oc1ccccc1,-10,
COc1ccccc1NC(=O)c1ccccc1SC,-44,
COC(=O)Nc1sc2c(c1C(=O)NCc1ccco1)CCCC2,11,
Cc1sc(-n2c(C)ccc2C)c(C#N)c1C,65*,HIV RNase H inh-2=?
CCn1c2ccccc2c2nc3cc(S(=O)(=O)N4CCOCC4)ccc3nc21,98*,HIV RNase H inh-2=52*
O=C(N1CCOCC1)N1CCC(n2nnc3cc(F)ccc32)CC1,84*,HIV RNase H inh-2=34
Cn1cnnc1SCC(=O)Nc1ccccc1,-5,
CN(C)CCCN1C(=O)C(=O)/C(=C(/O)c2ccc3c(c2)OCO3)C1c1ccccn1 (stereo not given),-3,
Cc1oc(C)c2c(=O)ccc3c(c12)OC(N)=C(C#N)C3c1ccccc1Cl (stereo not given),-8,
O=C(OCc1nc2ccccc2s1)c1cccs1,-15,
NC(=O)c1cc(-c2ccccc2)sc1NC(=O)Cc1ccc(S(=O)(=O)N2CCOCC2)s1,58*,HIV RNase H inh-2=67*
COCCCn1c(SCC(=O)NCc2ccco2)nc2sc3c(c2c1=O)CCC3,-4,
CCOC(=O)c1cnc(SCC(=O)Nc2ccc(NC(=O)CC)c(OC)c2)nc1N,-10,
COc1ccccc1-c1coc2cc(O)cc(O)c2c1=O,-2,
Clc1ccc(-c2nnc3sc(Cc4cccs4)nn23)c(Cl)c1,-19,
Nc1c(C(=O)Nc2ccc(F)cc2)sc2nc(-c3ccco3)ccc12,89*,HIV RNase H inh-2=40
COc1ccc(S(=O)(=O)N2CCCC(C(=O)NCc3ccco3)C2)cc1Cl (stereo not given),-12,
O=C(Nc1ccc2nc[nH]c2c1)c1ccco1,-10,
Cc1cc(NC(=O)Cn2nnc3sc4c(c3c2=O)CCC(C(C)(C)C)C4)no1 (stereo not given),-3,
